PubChem BioAssay AID1159580 (chemical genetic matrix, 2015)
Out of some 5,500 compounds screened, about 2,000 (36%) were called active. Another 18% or so got no clear call; they are omitted. Cut-off read from the data, not from the text of the source: active = normalized growth mostly below about 0.91 (no sharp cut-off); inconclusive = no clear call, values can overlap the other calls; inactive = mostly above about 0.92. The list shows a part of the results.

Experiment: chemical genetic growth profiling, strain panel (AID 1159580);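 note: tested at 20 µM; growth read once vehicle control cultures reached saturation at 30 °C; 1 = growth at the plate median or of vehicle wells; lower values mean less growth of the strain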
Conditions: S. cerevisiae deletion strains, growth OD
[1] = locus YAL040C, strain CLN3, active compounds read low
[2] = locus YER002W, strain NOP16, active compounds read low
[3] = locus YJR075W, strain HOC1, active compounds read low
[4] = locus YNL128W, strain TEP1, active compounds read low
[5] = locus YNL197C, strain WHI3, active compounds read low
[6] = locus YNL224C, strain SQS1, active compounds read low
[7] = locus YOR083W, strain WHI5 (second series), active compounds read low

Measured: normalized growth

NCC(O)c1cc(O)c(O)cc1F (stereo unspecified)
inactive: [1] 1 | locus YDR150W, strain NUM1, active compounds read low 1.02 | [2] 1.01 | [3] 1.03 | [4] 1.03 | locus YNL153C, strain GIM3, active compounds read low 1.01 | locus YNL175C, strain NOP13, active compounds read low 0.978 | [5] 0.994 | [6] 1.01 | [7] 1.04 | locus YPL241C, strain CIN2, active compounds read low 1.01

NC(Cc1cc(O)c(O)cc1O)C(=O)O (stereo unspecified)
inactive: [1] 1 | locus YCL061C, strain MRC1 (second series), active compounds read low 0.967 | locus YDR363W, strain ESC2, active compounds read low 0.977 | [2] 1.01 | locus YGR078C, strain PAC10, active compounds read low 0.979 | [3] 0.956 | [4] 0.976 | [5] 0.98 | [6] 1.03 | locus YNL322C, strain KRE1, active compounds read low 0.942 | [7] 1.01

NCCc1cc(O)c(O)cc1O
active: locus YAL021C, strain ccr4, active compounds read low 0.856 | locus YBR231C, strain swc5, active compounds read low 0.884 | locus YDR069C, strain doa4, active compounds read low 0.833 | locus YEL003W, strain gim4, active compounds read low 0.908 | locus YER015W, strain faa2, active compounds read low 0.887 | locus YER155C, strain BEM2 (second series), active compounds read low 0.847 | locus YGL173C, strain kem1, active compounds read low 0.838 | locus YHR027C, strain rpn1, active compounds read low 0.9 | locus YJL164C, strain tpk1, active compounds read low 0.914 | locus YJL166W, strain qcr8, active compounds read low 0.877 | locus YLR342W, strain FKS1, active compounds read low 0.861 | locus YMR058W, strain fet3, active compounds read low 0.697 | locus YNL209W, strain ssb2, active compounds read low 0.899 | locus YNL248C, strain rpa49, active compounds read low 0.807 | locus YOR106W, strain vam3, active compounds read low 0.805 | locus YPL051W, strain arl3, active compounds read low 0.854 | locus YPL106C, strain sse1, active compounds read low 0.847
inactive: locus YAL026C, strain drs2, active compounds read low 0.924 | locus YAL030W, strain snc1, active compounds read low 0.938 | locus YBL061C, strain skt5, active compounds read low 0.948 | locus YBR009C, strain hhf1, active compounds read low 0.963 | locus YBR023C, strain chs3, active compounds read low 0.94 | locus YBR171W, strain sec66, active compounds read low 0.983 | locus YBR279W, strain paf1, active compounds read low 0.948 | locus YCL011C, strain gbp2, active compounds read low 0.96 | locus YCL016C, strain dcc1, active compounds read low 0.962 | locus YCL061C, strain MRC1, active compounds read low 0.934 | locus YCL069W, strain vba3, active compounds read low 0.966 | locus YCR088W, strain abp1, active compounds read low 0.999 | locus YDL005C, strain med2, active compounds read low 1.01 | locus YDL040C, strain nat1, active compounds read low 0.995 | locus YDR001C, strain nth1, active compounds read low 1 | locus YDR137W, strain rgp1, active compounds read low 0.993 | locus YDR159W, strain sac3, active compounds read low 1.02 | locus YDR195W, strain ref2 0.97 | locus YDR297W, strain sur2, active compounds read low 0.941 | locus YDR334W, strain swr1, active compounds read low 0.951 | locus YDR335W, strain msn5, active compounds read low 0.924 | locus YDR392W, strain spt3, active compounds read low 0.882 | locus YEL037C, strain rad23, active compounds read low 0.964 | locus YEL061C, strain CIN8 (second series), active compounds read low 0.987 | locus YER016W, strain bim1, active compounds read low 0.967 | locus YER111C, strain swi4, active compounds read low 0.966 | locus YFR010W, strain ubp6, active compounds read low 0.921 | locus YGL167C, strain pmr1, active compounds read low 0.976 | locus YGL227W, strain vid30, active compounds read low 1.01 | locus YGL240W, strain doc1, active compounds read low 0.917 | locus YGL253W, strain hxk2, active compounds read low 0.963 | locus YHR013C, strain ard1, active compounds read low 0.954 | locus YHR030C, strain SLT2, active compounds read low 0.975 | locus YHR079C, strain IRE1, active compounds read low 0.938 | locus YHR142W, strain chs7, active compounds read low 0.949 | locus YJL092W, strain hpr5, active compounds read low 0.953 | locus YJL095W, strain BCK1 (second series), active compounds read low 0.964 | locus YJL095W, strain BCK1, active compounds read low 0.989 | locus YJL115W, strain asf1, active compounds read low 0.984 | locus YJL129C, strain trk1, active compounds read low 1.09 | locus YJL154C, strain vps35, active compounds read low 1.01 | locus YJR066W, strain TOR1, active compounds read low 0.919 | locus YKL160W, strain elf1, active compounds read low 0.945 | locus YKR026C, strain gcn3, active compounds read low 0.997 | locus YKR091W, strain srl3, active compounds read low 1 | locus YLL001W, strain dnm1, active compounds read low 0.921 | locus YLL026W, active compounds read low 0.933 | locus YLL041C, strain sdh2, active compounds read low 1.01 | locus YLR027C, strain aat2, active compounds read low 0.931 | locus YLR113W, strain HOG1, active compounds read low 1 | locus YLR221C, strain rsa3, active compounds read low 0.939 | locus YLR258W, strain gsy2, active compounds read low 0.964 | locus YLR262C, strain YPT6 (second series), active compounds read low 0.901 | locus YLR320W, strain mms22, active compounds read low 0.884 | locus YLR357W, strain rsc2, active compounds read low 0.901 | locus YLR370C, strain arc18, active compounds read low 0.931 | locus YLR384C, strain iki3, active compounds read low 0.981 | locus YML120C, strain ndi1, active compounds read low 0.95 | locus YMR125W, strain sto1, active compounds read low 1.01 | locus YMR129W, active compounds read low 0.991 | locus YMR205C, strain PFK2, active compounds read low 0.943 | locus YMR231W, strain pep5, active compounds read low 0.98 | locus YNL071W, strain lat1, active compounds read low 0.952 | locus YNL183C, strain NPR1, active compounds read low 0.956 | locus YNL322C, strain KRE1 (second series), active compounds read low 0.995 | locus YNR049C, strain mso1, active compounds read low 0.987 | locus YOR001W, strain rrp6, active compounds read low 0.934 | locus YOR070C, strain gyp1, active compounds read low 0.965 | locus YOR080W, strain dia2, active compounds read low 0.937 | locus YOR083W, strain WHI5, active compounds read low 0.896 | locus YOR231W, strain MKK1, active compounds read low 0.994 | locus YOR265W, strain rbl2, active compounds read low 0.966 | locus YOR270C, strain vph1, active compounds read low 0.951 | locus YOR290C, strain snf2, active compounds read low 0.948 | locus YPL078C, strain atp4, active compounds read low 0.931 | locus YPL240C, strain hsp82, active compounds read low 0.985 | locus YPL256C, strain CLN2, active compounds read low 0.971
